# In PubChem BioAssay (NCATS):
# Results filed as inconclusive are left out. A call without a number means that no potency is given here. Calls of active or inactive are those of the source. Calls follow the shape of the dose curve; as a rule, active = well fitted inhibition curve with a large enough effect; inconclusive = small, poorly fitted or top-dose-only effect; inactive = flat fitted curve, though single readings scatter.
# Test: qHTS to identify inhibitors of the type 1 interferon - major histocompatibility complex class I in skeletal muscle: primary screen against the NCATS Pharmaceutical Collection (AID 1347407);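 also: luminescence of HiBiT knocked into endogenous HLA-B as interferon-induced MHC class I level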
# Conditions: human skeletal muscle cells, IFN-b-induced MHC-I HiBiT luminescence, 24 h; series mostly up to 45.9 µM
# Procedure, shortened: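 HLA-B HiBiT myoblasts, dexamethasone-free growth medium + 4 ng/ml IFN-b; compounds pinned 1 h after seeding, […] from 46 uM; 24 h, 37 C, 5% CO2; lytic HiBiT detection, 10 min RT, luminescence.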
row,SMILES,Potency
1,C/C(=N\O)c1ccc(OCC(=O)N2CCCCC2)cc1,inactive
2,O=C1CN(/N=C/c2ccc([N+](=O)[O-])o2)C(=O)N1,inactive
3,C#C[C@]1(O)CC[C@H]2[C@@H]3CCc4cc(O)ccc4[C@H]3CC[C@@]21C,inactive
4,O=C(/C=C/c1ccccc1)NCCO,inactive
5,CCCCCCCC/C=C/C(=O)O,inactive
6,Cc1cc(O)c2ccccc2c1O,inactive
7,CC(=O)SCC(CC(=O)c1ccc(C)cc1)C(=O)O (stereo not drawn),inactive
8,COc1cccc2c1C(=O)c1c(O)c3c(c(O)c1C2=O)C[C@@](O)(C(=O)CO)C[C@@H]3O[C@H]1C[C@H](N)[C@H](O[C@@H]2CCCCO2)[C@H](C)O1,inactive
9,Nc1ccc([N+](=O)[O-])cc1O,inactive
10,CO[C@@]1(NC(=O)Cc2cccs2)C(=O)N2C(C(=O)O)=C(COC(N)=O)CS[C@@H]21,inactive
11,O=C(Nc1ccc(C(=O)O)c(O)c1)c1ccccc1,inactive
12,C=CCCCCCCCCC(=O)O,inactive
13,Nc1ccc(O)c([N+](=O)[O-])c1,inactive
14,N=C(N)N,inactive
15,COc1ccnc2c1CCCCC2S(=O)c1nc2ccccc2[nH]1 (stereo not drawn),inactive
16,COc1cc2c3cc1Oc1cc(ccc1O)C[C@@H]1c4c(cc(OC)c(O)c4Oc4ccc(cc4)C[C@@H]3N(C)CC2)CC[N+]1(C)C,inactive
17,Cc1nc2ccccc2n1Cc1ccc(Cl)cc1,inactive
18,Nc1c(CC(=O)O)cccc1C(=O)c1ccc(Br)cc1,inactive
19,Cc1ccc(O)c(-n2nc3ccccc3n2)c1,inactive

row,SMILES,Potency
1,COc1cc(NC(C)CCCN)c2ncccc2c1 (stereo not drawn),inactive
2,CCCC(=O)OC[C@@H](OC(=O)CCC)[C@@H](OC(=O)CCC)[C@H](Cn1c2nc(=O)[nH]c(=O)c-2nc2cc(C)c(C)cc21)OC(=O)CCC,inactive
3,CN(C)CCn1nnnc1SCC1=C(C(=O)O)N2C(=O)[C@@H](NC(=O)Cc3csc(N)n3)[C@H]2SC1,inactive
4,Clc1ccccc1-c1nc(-c2ccncc2)no1,inactive
5,NC(=O)C(c1ccccc1)(c1ccccc1)[C@@H]1CCN(CCc2ccc3c(c2)CCO3)C1,inactive
6,CN(C)[C@@H]1C(=O)C(C(=O)NCN2CCCC2)=C(O)[C@@]2(O)C(=O)C3=C(O)c4c(O)cccc4[C@@](C)(O)C3C[C@@H]12 (stereo partly drawn),inactive
7,O=C(CCN1CCN(CCO)CC1)N1c2ccccc2Sc2ccc(C(F)(F)F)cc21,inactive
8,O=C(O)c1ccccc1Nc1cccc(C(F)(F)F)c1,inactive
9,CC1(C)S[C@@H]2[C@H](NC(=O)[C@H](N)c3ccccc3)C(=O)N2[C@H]1C(=O)O,inactive
10,CCCCCCCCCCCCOCCO,inactive
11,Cc1ccc2c(n1)Oc1ccc(C(C)C(=O)OCC(=O)N(C)C)cc1C2 (stereo not drawn),inactive
12,CC(C)OC(=O)c1cc(C(=O)OC(C)C)cc([N+](=O)[O-])c1,inactive
13,CN1CCN(c2cc3c(nn2)Oc2ccccc2N3C)CC1,inactive
14,c1ccc2sc(SN3CCOCC3)nc2c1,inactive
15,O=C(O)Cc1ccc2c(c1)C(=O)c1ccccc1CO2,inactive
16,CCOc1ccc2nc(S(N)(=O)=O)sc2c1,inactive
17,O=C(O)Cc1ccc(-c2ccccc2)cc1,inactive
18,Oc1c(Br)cc(Br)c2cccnc12,inactive
19,O=C(CS)Nc1ccccc1,inactive
